Cycloheximide cs: counter-screen for Shiga toxin inhibitors: cycloheximide protein synthesis inhibition; cell reporter, cycloheximide protein synthesis inhibition counterscreen; max response, %; 12% of 300,000 active; in the data active = max response mostly above about 13%, no sharp cut-off; inactive = mostly below about 14%; note: read at 38.3 µM for the half of the compounds with a filed dose
Shiga toxin inh: blocks Shiga toxin action in Vero cells | Vero cells, Shiga toxin protein synthesis inhibition reporter | inhibition, % at 38.7 µM | 9.2% of 290,000 active; in the data active = inhibition mostly above about 28%, no sharp cut-off; inactive = mostly below about 43%
LmPK inhibitor: inhibitors of Leishmania mexicana pyruvate kinase; Potency, µM (titrated, usually from 57.5 µM), actives largely listed as inhibitors; 0.37% of 290,000 active; purified LmPK, Kinase-Glo ATP luminescence, 1 h; active = well fitted curve in the direction sought with a large enough effect; inconclusive = small, poorly fitted or top-dose-only effect, or another doubt; inactive = no such curve, though single readings can be large; an effect the other way counts as inactive or inconclusive
Target sequence (Q27686 whole entry, looked up): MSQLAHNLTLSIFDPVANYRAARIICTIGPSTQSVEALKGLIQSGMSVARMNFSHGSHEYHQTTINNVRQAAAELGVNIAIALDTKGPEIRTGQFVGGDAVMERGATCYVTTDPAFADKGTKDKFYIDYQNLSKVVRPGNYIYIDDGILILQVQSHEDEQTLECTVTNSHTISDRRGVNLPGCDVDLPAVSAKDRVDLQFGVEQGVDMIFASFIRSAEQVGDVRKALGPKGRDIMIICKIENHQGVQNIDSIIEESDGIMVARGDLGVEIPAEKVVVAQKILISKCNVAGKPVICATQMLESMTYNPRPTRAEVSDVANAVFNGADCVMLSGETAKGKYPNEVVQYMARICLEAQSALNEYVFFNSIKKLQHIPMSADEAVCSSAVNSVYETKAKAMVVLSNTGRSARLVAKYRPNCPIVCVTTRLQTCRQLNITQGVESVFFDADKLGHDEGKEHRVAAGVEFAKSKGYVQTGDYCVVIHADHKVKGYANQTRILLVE
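Purified LmPK (0.1 nM) converted ADP (0.1 mM) to ATP with PEP (0.5 mM) in imidazole buffer pH 7.2 with KCl and MgCl2, 1 h at room temperature. ATP was read by Kinase-Glo luminescence; data normalized to uninhibited and no-enzyme controls.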
NS1 function inh: influenza NS1 inhibition. Potency, µM (titrated, usually from 46.1 µM). 0.4% of 270,000 active. AID 2326; note: actives are rising curves; nearly all actives have a fitted effect of over 50% in size
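A cell-based growth assay was used: compounds that relieve NS1-induced slow growth of budding yeast raise OD600. Assay medium was yeast nitrogen base with ammonium sulphate and -URA supplement, pH 6.0, with 2% galactose.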
Tb PYK inh: inhibitors of Trypanosoma brucei pyruvate kinase; Q57TT1; TbPYK enzyme, Kinase-Glo Plus ATP luminescence, 45 min; Potency, µM (series often up to 76.8 µM), usual class: inhibitors; 0.12% of 410,000 active; active = well fitted curve in the direction sought with a large enough effect; inconclusive = small, poorly fitted or top-dose-only effect, or another doubt; inactive = no such curve, though single readings can be large; an effect the other way counts as inactive or inconclusive; note: nearly all actives have a fitted effect of over 50% in size
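Screened from lowest to highest concentration, compounds were pinned into TbPYK/substrate mixtures, and ADP (130 uM final) was added. Plates sat at room temperature for 45 min prior to Kinase-Glo Plus detection by luminescence.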
SARS PLpro yeast: inhibitors of SARS-CoV papain-like protease in yeast | S. cerevisiae expressing SARS-CoV PLpro, growth rescue | Potency, µM (doses to about 32.9 µM), most hits filed as activators | 0.19% of 330,000 active; note: nearly all actives have a fitted effect of over 55% in size
A number is an active result; - = inactive; ? = inconclusive; . = no result shown; + = active, no number. The full list was thinned out, with hits kept by preference. Unless noted, calls come from the whole dose curve.

SMILES | Cycloheximide cs | Shiga toxin inh | LmPK inhibitor | NS1 function inh | Tb PYK inh | SARS PLpro yeast
CC(C)(C)C1CCc2c(sc(NC(=O)CSc3ncn[nH]3)c2C#N)C1 (centres undefined) | 14 | - | - | - | - | -
COC(=O)C1C(=O)c2c([nH]c(C(=O)OCCOC(C)C)c2C)CC1C (centres undefined) | 16 | - | - | - | - | -
O=C(O)CCC(=O)Nc1ccc(C(=O)OCC(=O)c2ccc(Cl)cc2)cc1 | 15.1 | - | - | - | - | -
NOCc1ccccc1 | 32 | - | . | . | . | .
COc1ccc(-c2csc(CCn3nc(C)cc3C)n2)cc1OC | - | - | - | - | - | -
CCCNC(=S)Nc1ccc(Cl)cc1Cl | - | 41 | - | - | - | ?
O=C(Nc1ccc(N2CCCC2)c(Cl)c1)c1ccccc1F | . | . | . | . | - | .
CC(C)(C)C(=O)[C@H](C(c1ccccc1)N1CCOCC1)N1CCOCC1 (some centres undefined) | . | . | . | - | . | .
O=C(NNC(=S)NC(=O)c1cccnc1)c1ccc(F)cc1 | 27.9 | 39.4 | - | - | - | -
CSc1ccccc1NC(=O)COc1ccc(Cl)cc1Cl | 16.8 | 42.9 | - | - | - | -
Cc1ccc(-n2c(=S)[nH]c3c(oc4ccccc43)c2=O)cc1C | 12.7 | 27.4 | - | - | - | -
Cc1ccc(N(C(=O)Nc2ccccc2)C2=NCC(C)S2)cc1 (centres undefined) | 22.5 | 90.9 | - | - | - | -
COc1cccc(NC(=O)CN(C)C(=O)C23CC4CC(CC(Cl)(C4)C2)C3)c1 | . | . | . | . | - | -
CC(=O)Nc1ccc(C2C(=O)c3ccccc3C2=O)cc1 | 23.7 | 68.1 | - | ? | - | -
COc1cc(NC(=O)c2cc3ccccn3n2)cc(OC)c1OC | . | . | . | . | - | .
COc1cnc(-c2ccccn2)nc1Oc1ccc(Cl)cc1 | - | - | - | - | - | -
CCc1ccc(NS(=O)(=O)c2c(-c3ccccc3)csc2C(=O)OC)cc1 | . | . | . | . | - | .
Clc1ccc(-n2ncc3c(NCc4ccco4)ncnc32)cc1 | - | - | - | - | . | -
COc1ccc(N2CSC3=C(C#N)C(c4cc(OC)ccc4OC)CC(=O)N3C2)c(OC)c1 (centres undefined) | - | - | - | - | 7.9µM | -
COc1cccc(/C=N/Nc2ccc(C(=O)O)cc2)c1O | - | - | ? | . | ? | -
CC1=CN2C(=N)/C(=C/c3cn(CCCOc4ccccc4C)c4ccccc34)C(=O)N=C2S1 | 67 | 24 | - | - | - | -
CCCc1cc(N2CCOCC2)n2nc(C)c(-c3ccccc3)c2n1 | 18.0 | - | - | - | - | -
Cc1ccc(C(=O)NCCOc2ccc(Cl)cc2)cc1 | 32 | 51 | - | - | - | -
N#C/C(=C\c1cccs1)C(=O)N1CCOCC1 | - | - | - | - | - | -
Fc1ccc(-c2nnc(-c3ccc(Cl)cc3)o2)cc1 | 17.9 | 46.5 | - | - | - | -
SMILES | Cycloheximide cs | Shiga toxin inh | LmPK inhibitor | NS1 function inh | Tb PYK inh | SARS PLpro yeast
Cc1ccc(Cl)c(O)c1 | . | . | . | . | - | .
CCC1(C)CC(C#N)(C#N)C(=O)NC1=O (centres undefined) | . | . | . | . | - | .
CN(Cc1ccccc1)C(=O)c1cc2cc(F)ccc2[nH]1 | 65 | 75 | - | - | - | -
O=C(c1cc(C(=O)c2ccco2)cc(C(=O)c2ccco2)c1)c1ccco1 | - | - | - | - | - | -
CC(C)c1onc(C(=O)NCc2ccccc2)c1[N+](=O)[O-] | 23 | 41 | - | - | - | -
CCCCCc1c(CC)ncn1CCc1ccccc1OC | . | . | . | . | - | .
c1ccc2c(c1)ccc1ncccc12 | - | - | - | . | - | -
CCOC(=O)C/C(C)=N/NC(=O)Nc1ccccc1 | 40 | + | - | - | - | -
CCOc1ccc(C(=O)NCC(=O)N2CC=C(c3ccccc3)CC2)cc1OCC | . | . | . | . | - | -
Cc1ccc2nc3c(cc(C#N)c(=O)n3-c3nnc(SCc4ccccc4Cl)s3)c(=O)n2c1 | . | . | . | . | - | .
COC(=O)c1ccc(N=NN2CCCCCC2)cc1 | 79.4 | 87.6 | - | - | - | -
CCc1cccc(NC(=O)c2cc3c(=O)[nH]c4ccccc4c3n2C)c1 | . | . | . | . | - | .
CCOC(=O)c1ccc(NC(=O)Cc2coc3cc(C)cc(C)c23)cc1 | . | . | . | . | - | .
Cc1cc(Cl)c(S(=O)(=O)N2CCN(c3ccccn3)CC2)cc1OCC(=O)NC1CCCCC1 | - | - | - | - | - | -
Cc1ccccc1C(=O)Nc1cccc(NC(=O)c2ccccc2[N+](=O)[O-])c1 | - | - | - | - | - | -
O=C(Nc1cccc(F)c1)c1c(F)c(F)c(F)c(F)c1F | - | - | - | - | - | -
COC1C(OC(=O)/C=C/C=C/C=C/C=C/C(=O)O)CCC2(CO2)C1C1(C)OC1CC=C(C)C (centres undefined) | . | . | . | . | - | .
Cc1cc(C)nc(SCC(=O)Nc2ccccc2[N+](=O)[O-])n1 | - | - | - | - | - | -
CCN(CC)c1ccc(S(=O)(=O)N2CCOCC2)cc1NC(=O)COC(=O)/C=C/c1ccco1 | . | . | . | . | - | .
Nc1c(NC(=O)CC[n+]2ccccc2)cccc1[N+](=O)[O-] | 46 | 96 | - | - | - | -
COc1cc(CNCC(O)c2ccccc2)ccc1OCc1ccc(Cl)nc1 (centres undefined) | 17 | - | - | - | - | -
O=C(Nc1ccccn1)c1csc2c1CCCC2 | 49.3 | 83.9 | - | - | - | -
CC(OC(=O)Cc1c[nH]c2ccccc12)C(=O)NC1CCCCC1C (centres undefined) | . | . | . | . | - | -
COc1ccc(/C=C2\SC(N3CCc4ccccc4C3)=NC2=O)cc1 | - | - | - | - | - | -
O=C(Nc1ccc2c(c1)Cc1ccccc1-2)c1ccco1 | 45 | 142 | - | - | - | -
